# Experiments:
# [1] = biological target: Sphingosine kinase 1 (Homo sapiens) (UniProt Q9NYA1); details: at 1 µM;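 also: mean SPHK1 inhibition value reported from the GSK PKIS kinase panel screen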
# [2] = biological target: T1, Sphingosine kinase 2 (Homo sapiens) (UniProt Q9NRA0); details: at 0.1 µM
# T1 sequence (whole entry): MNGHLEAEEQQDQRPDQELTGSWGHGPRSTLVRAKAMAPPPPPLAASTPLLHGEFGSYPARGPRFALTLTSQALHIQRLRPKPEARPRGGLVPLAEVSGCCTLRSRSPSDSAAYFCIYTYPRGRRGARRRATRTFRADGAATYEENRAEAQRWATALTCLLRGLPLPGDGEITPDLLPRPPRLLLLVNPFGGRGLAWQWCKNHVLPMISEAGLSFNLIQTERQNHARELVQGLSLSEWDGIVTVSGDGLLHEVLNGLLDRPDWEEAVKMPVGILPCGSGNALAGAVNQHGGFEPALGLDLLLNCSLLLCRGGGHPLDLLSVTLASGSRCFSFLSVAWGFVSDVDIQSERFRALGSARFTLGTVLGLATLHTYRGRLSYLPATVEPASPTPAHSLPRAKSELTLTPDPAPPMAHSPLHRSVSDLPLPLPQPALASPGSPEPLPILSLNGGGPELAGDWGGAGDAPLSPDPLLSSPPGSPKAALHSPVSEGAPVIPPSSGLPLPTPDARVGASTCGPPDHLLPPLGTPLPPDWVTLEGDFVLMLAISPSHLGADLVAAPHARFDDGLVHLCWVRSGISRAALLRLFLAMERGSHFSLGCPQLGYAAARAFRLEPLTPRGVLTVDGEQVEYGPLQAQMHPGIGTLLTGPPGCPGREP
# [3] = biological target: T1, Sphingosine kinase 2 (Homo sapiens); details: at 1 µM
# [4] = biological target: Casein kinase II subunit alpha (Homo sapiens) (UniProt P68400); details: at 0.1 µM
# [5] = biological target: Casein kinase II subunit alpha (Homo sapiens) (UniProt P68400); details: at 1 µM
# [6] = biological target: T2, Inhibitor of nuclear factor kappa-B kinase subunit alpha (Homo sapiens) (UniProt O15111); details: at 0.1 µM
# T2 sequence (whole entry): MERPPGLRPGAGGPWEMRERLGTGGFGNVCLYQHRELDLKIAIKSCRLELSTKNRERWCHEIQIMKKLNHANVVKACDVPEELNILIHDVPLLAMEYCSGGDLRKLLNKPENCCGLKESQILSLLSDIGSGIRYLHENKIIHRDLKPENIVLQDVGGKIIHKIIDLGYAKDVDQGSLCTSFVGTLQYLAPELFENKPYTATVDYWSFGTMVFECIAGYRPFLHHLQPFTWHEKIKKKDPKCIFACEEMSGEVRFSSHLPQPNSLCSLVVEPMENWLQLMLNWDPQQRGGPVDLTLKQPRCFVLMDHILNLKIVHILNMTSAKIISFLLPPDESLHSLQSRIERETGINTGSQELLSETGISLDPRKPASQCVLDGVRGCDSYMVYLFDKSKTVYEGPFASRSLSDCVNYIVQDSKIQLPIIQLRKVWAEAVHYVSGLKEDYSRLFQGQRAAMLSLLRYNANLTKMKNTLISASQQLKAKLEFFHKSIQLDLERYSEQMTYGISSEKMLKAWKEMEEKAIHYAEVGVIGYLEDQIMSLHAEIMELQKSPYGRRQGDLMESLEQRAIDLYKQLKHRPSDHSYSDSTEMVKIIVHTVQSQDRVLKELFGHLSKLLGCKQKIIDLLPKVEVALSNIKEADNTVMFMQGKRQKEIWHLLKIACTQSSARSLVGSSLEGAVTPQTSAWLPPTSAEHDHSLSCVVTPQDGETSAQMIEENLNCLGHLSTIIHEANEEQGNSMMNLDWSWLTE
# [7] = biological target: T2, Inhibitor of nuclear factor kappa-B kinase subunit alpha (Homo sapiens); details: at 1 µM
# [8] = biological target: T3, Inhibitor of nuclear factor kappa-B kinase subunit beta (Homo sapiens) (UniProt O14920); details: at 0.1 µM
# T3 sequence (whole entry): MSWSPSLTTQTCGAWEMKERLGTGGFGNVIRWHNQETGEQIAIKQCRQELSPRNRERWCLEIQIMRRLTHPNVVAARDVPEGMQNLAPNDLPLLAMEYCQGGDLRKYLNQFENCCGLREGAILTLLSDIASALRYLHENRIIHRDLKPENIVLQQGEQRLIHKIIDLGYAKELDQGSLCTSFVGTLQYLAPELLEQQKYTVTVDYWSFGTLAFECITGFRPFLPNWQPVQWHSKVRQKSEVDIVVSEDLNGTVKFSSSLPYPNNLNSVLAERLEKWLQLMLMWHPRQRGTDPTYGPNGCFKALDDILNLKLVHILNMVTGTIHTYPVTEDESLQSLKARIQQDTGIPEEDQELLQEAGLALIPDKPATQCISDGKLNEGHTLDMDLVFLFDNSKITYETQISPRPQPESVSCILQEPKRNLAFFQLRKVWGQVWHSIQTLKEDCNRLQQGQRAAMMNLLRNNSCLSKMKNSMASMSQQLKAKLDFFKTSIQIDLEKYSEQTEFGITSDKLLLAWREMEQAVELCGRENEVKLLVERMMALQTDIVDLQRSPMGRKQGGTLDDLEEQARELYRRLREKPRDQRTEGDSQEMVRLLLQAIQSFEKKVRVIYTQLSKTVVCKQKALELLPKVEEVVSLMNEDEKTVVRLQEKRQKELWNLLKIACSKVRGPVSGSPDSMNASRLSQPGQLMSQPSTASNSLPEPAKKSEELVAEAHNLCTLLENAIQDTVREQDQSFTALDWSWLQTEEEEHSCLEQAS
# [9] = biological target: T3, Inhibitor of nuclear factor kappa-B kinase subunit beta (Homo sapiens); details: at 1 µM
# [10] = biological target: T4, Inhibitor of nuclear factor kappa-B kinase subunit epsilon (Homo sapiens) (UniProt Q14164); details: at 0.1 µM
# T4 sequence (whole entry): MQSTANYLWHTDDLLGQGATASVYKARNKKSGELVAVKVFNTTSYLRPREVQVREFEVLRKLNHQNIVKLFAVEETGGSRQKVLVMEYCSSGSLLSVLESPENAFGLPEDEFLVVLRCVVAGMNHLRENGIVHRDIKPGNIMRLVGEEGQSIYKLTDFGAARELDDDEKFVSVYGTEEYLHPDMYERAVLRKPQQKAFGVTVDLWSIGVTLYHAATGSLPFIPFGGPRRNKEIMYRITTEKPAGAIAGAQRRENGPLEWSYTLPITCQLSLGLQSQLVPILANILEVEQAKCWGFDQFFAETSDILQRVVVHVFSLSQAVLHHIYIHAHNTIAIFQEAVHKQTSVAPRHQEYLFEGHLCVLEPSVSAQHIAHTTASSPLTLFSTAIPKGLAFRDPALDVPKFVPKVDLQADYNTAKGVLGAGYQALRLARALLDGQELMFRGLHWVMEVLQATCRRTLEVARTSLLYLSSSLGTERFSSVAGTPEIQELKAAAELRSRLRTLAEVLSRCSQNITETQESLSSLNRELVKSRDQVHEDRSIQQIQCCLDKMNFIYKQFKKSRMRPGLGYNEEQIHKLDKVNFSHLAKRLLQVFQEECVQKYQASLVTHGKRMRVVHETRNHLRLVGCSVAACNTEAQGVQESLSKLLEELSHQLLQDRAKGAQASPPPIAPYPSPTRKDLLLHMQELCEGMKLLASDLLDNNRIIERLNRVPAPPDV
# [11] = biological target: T4, Inhibitor of nuclear factor kappa-B kinase subunit epsilon (Homo sapiens); details: at 1 µM
# [12] = biological target: T5, Serine/threonine-protein kinase Nek1 (Homo sapiens) (UniProt Q96PY6); details: at 0.1 µM
# T5 sequence (whole entry): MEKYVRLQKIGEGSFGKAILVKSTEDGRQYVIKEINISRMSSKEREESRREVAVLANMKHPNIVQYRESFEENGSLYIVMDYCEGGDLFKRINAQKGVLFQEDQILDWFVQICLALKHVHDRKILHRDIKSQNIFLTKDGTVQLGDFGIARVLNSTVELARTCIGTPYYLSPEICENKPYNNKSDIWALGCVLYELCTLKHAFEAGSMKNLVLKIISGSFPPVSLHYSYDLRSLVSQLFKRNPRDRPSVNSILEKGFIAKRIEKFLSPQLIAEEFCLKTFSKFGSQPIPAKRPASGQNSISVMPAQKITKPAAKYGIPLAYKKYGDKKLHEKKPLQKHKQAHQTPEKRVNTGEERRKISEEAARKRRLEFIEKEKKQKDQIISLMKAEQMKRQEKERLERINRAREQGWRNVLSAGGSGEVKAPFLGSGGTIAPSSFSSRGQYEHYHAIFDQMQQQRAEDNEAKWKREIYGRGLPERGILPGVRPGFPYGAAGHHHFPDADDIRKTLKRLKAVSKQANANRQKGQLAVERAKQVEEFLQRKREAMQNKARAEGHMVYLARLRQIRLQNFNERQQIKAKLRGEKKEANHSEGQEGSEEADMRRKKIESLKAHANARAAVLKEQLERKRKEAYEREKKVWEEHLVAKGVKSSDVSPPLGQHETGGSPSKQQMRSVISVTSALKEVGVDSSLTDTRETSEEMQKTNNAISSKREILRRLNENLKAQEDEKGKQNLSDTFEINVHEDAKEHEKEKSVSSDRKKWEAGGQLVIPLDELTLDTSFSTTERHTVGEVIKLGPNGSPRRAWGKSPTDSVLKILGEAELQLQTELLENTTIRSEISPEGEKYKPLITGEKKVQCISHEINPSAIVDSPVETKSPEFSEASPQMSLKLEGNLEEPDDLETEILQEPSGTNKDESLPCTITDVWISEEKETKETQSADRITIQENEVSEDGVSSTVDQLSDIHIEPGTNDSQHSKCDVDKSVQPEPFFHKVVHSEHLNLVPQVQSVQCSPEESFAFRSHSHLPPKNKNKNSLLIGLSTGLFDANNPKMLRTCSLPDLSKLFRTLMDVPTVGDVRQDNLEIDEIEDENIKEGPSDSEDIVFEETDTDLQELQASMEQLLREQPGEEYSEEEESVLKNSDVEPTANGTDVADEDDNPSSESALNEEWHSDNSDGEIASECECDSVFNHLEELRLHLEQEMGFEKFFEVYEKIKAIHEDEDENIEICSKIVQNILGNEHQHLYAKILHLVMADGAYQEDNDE
# [13] = biological target: T5, Serine/threonine-protein kinase Nek1 (Homo sapiens); details: at 1 µM
# [14] = biological target: T6, Serine/threonine-protein kinase Nek2 (Homo sapiens) (UniProt P51955); details: at 0.1 µM
# T6 sequence (whole entry): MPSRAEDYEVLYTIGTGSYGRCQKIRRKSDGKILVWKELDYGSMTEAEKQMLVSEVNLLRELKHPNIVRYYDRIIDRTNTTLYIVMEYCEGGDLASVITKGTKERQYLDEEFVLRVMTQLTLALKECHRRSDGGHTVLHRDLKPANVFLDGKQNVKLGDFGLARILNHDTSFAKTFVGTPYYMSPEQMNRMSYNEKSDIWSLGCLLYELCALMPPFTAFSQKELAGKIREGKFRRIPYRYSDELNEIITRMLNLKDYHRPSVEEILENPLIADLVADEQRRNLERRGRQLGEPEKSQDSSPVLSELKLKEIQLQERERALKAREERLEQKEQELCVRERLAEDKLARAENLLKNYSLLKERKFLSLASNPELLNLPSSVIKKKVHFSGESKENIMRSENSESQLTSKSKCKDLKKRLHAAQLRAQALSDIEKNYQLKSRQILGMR
# [15] = biological target: T6, Serine/threonine-protein kinase Nek2 (Homo sapiens); details: at 1 µM
# [16] = biological target: Serine/threonine-protein kinase Nek6 (Homo sapiens) (UniProt Q9HC98); details: at 0.1 µM
# [17] = biological target: Serine/threonine-protein kinase Nek6 (Homo sapiens) (UniProt Q9HC98); details: at 1 µM
# [18] = biological target: Serine/threonine-protein kinase Nek7 (Homo sapiens) (UniProt Q8TDX7); details: at 0.1 µM
# [19] = biological target: Serine/threonine-protein kinase Nek7 (Homo sapiens) (UniProt Q8TDX7); details: at 1 µM
# [20] = biological target: T7, Serine/threonine-protein kinase Nek9 (Homo sapiens) (UniProt Q8TD19); details: at 0.1 µM;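 also: reported value is the mean percent inhibition of NEK9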
# T7 sequence (whole entry): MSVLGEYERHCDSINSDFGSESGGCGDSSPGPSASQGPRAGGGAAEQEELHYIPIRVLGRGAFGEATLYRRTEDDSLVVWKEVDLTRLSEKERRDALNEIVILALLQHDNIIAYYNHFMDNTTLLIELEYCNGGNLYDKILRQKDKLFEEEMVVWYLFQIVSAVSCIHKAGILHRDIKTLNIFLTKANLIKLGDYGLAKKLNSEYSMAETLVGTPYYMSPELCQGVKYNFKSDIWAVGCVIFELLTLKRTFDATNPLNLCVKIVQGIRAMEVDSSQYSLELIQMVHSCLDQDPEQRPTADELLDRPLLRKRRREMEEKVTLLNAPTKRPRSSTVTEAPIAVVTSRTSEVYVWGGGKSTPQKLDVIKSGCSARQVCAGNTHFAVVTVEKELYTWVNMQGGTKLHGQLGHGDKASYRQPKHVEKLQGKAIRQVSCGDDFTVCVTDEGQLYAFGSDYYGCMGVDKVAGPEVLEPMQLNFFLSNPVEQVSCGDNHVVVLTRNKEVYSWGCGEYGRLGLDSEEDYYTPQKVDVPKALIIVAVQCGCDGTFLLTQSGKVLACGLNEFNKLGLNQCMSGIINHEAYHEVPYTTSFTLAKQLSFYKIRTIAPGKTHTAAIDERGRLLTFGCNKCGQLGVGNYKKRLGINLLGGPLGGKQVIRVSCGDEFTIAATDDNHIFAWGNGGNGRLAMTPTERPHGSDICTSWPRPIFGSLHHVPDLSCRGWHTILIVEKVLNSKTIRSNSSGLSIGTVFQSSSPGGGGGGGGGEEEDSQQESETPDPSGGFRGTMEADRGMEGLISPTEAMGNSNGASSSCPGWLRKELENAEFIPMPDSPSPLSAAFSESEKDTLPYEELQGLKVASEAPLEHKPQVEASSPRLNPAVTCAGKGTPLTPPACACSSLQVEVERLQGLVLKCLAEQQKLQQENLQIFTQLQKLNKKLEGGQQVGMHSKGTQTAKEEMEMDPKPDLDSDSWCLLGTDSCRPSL
# Casein kinase II subunit alpha (Homo sapiens), sequence (P68400 whole entry, looked up): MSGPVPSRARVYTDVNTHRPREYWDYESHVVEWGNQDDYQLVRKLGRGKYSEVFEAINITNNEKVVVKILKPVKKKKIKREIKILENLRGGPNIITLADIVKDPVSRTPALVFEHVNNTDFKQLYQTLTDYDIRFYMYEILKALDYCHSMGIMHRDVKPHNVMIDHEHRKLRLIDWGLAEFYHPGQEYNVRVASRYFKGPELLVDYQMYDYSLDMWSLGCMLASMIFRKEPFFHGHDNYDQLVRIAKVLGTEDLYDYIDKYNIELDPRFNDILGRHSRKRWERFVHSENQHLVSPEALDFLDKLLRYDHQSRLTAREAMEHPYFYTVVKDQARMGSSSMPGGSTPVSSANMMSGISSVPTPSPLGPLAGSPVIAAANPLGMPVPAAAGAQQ
# Serine/threonine-protein kinase Nek6 (Homo sapiens), sequence (Q9HC98 whole entry): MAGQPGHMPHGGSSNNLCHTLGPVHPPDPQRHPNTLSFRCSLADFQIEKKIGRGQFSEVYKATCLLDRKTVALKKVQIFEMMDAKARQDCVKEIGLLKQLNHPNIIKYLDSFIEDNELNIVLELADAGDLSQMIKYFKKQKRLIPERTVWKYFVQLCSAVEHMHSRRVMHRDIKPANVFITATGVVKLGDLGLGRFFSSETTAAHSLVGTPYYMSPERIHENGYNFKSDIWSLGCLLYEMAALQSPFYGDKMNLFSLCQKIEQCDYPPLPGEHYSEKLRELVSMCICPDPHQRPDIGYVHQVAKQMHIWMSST
# Serine/threonine-protein kinase Nek7 (Homo sapiens), sequence (Q8TDX7 whole entry, looked up): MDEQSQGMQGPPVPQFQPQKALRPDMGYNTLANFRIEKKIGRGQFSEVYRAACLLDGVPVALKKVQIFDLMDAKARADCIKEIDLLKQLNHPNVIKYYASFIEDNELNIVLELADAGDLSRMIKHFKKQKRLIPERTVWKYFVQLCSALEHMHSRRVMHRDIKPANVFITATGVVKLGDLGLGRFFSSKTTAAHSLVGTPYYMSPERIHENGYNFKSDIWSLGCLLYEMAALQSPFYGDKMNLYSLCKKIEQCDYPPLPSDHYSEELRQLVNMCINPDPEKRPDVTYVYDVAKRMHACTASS
# Sphingosine kinase 1 (Homo sapiens), sequence (Q9NYA1 whole entry): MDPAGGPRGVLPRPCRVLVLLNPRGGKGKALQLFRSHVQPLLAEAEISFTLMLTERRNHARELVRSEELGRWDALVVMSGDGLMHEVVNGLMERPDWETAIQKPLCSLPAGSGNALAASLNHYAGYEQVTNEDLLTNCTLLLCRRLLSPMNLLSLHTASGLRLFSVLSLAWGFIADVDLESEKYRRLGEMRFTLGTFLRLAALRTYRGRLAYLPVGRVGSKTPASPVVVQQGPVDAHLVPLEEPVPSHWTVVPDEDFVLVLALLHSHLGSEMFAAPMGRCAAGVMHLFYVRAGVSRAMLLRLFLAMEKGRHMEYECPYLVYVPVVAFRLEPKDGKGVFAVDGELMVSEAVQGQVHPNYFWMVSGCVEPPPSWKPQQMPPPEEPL
smiles,measurement,setting,value
O=C1Nc2ccc(C(=O)c3ccco3)cc2C1=Cc1cc(Cl)c(O)c(Cl)c1,inhibition,[1],-1.68%
same,inhibition,[2],1.43%
same,inhibition,[3],1.2%
same,inhibition,[4],18%
same,inhibition,[5],55.2%
same,inhibition,[6],2.59%
same,inhibition,[7],8.32%
same,inhibition,[8],5.21%
same,inhibition,[9],2.45%
same,inhibition,[10],24.9%
same,inhibition,[11],52%
same,inhibition,[12],1.66%
same,inhibition,[13],6.79%
same,inhibition,[14],5.56%
same,inhibition,[15],3.76%
same,inhibition,[16],-0.24%
same,inhibition,[17],0.61%
same,inhibition,[18],3.27%
same,inhibition,[19],3.97%
same,inhibition,[20],6.51%
